# In the library only some 3.5% were active in any assay of this set; here they are far more common.
# GPR151 ag – human GPR151 activation. activation, % at 11.2 µM. Q8TDV0. PathHunter beta-arrestin GPR151 cells, luminescence. AID 1508602. 1% of 650,000 active; in the data active = activation above about 4.9%;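 also: 0% = median of compound wells and 100% = cells with positive control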
# FBW7 act – activators of human E3 ligase FBW7. Q969H0. AlphaScreen FBW7–phospho-cyclin E peptide binding, activator screen. normalized activity (activation), % at 26.1 µM. 0.13% of 650,000 active; in the data active = normalized activity above about 1.9%;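 also: purified mutant Fbw7 with reduced substrate affinity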
# TEAD-YAP inh – TEAD-YAP interaction inhibition | HEK-TIYL cells, TEAD-Gal4/YAP UAS-luciferase luminescence | AID 1259422 | inhibition, % at 9.12 µM | 1.4% of 640,000 active; in the data active = inhibition above about 32%;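 also: 0% = median of test compound wells and 100% = reference inhibitor wells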
# MITF inh – blocks human microphthalmia-associated transcription factor. O75030. AlphaScreen MITF homodimerization, bead proximity signal. inhibition, % at 2.6 µM. 0.91% of 650,000 active. AID 1259374; in the data active = inhibition above about 50%;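 also: 0% = vehicle wells with protein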
# * marks the source's active call; other numbers are inactive results.
SMILES,GPR151 ag,FBW7 act,TEAD-YAP inh,MITF inh
CCN1C=C(C(=O)OC)C(c2cccc(OCc3ccccc3)c2)C(C(=O)OC)=C1,1,2.0*,-2,4
N#CC1=C(SCC(=O)Nc2cc(Cl)cc(Cl)c2)NC(=O)CC1c1cccs1 (centres undefined),-1,0,43*,-7
CCn1c(=O)c2c(nc3n(CCc4ccccc4)c(C)cn23)n(C)c1=O,3,0,-3,2
COc1ccc(C(=O)OCC(=O)c2ccc([N+](=O)[O-])cc2)cc1,0,0,5,1
CCN(CC)c1ccc(NC(=O)c2ccc3c4c(cccc24)CC3)cc1,0,0,51*,10
CCN(CC)c1ccc(NC(=O)C2CC3CCCN3C23C(=O)N(C)c2ccccc23)c(C)c1 (centres undefined),0,0,-6,5
N#CC(C1=NS(=O)(=O)c2ccccc21)c1nc(C23CC4CC(CC(C4)C2)C3)cs1 (centres undefined),1,0,62*,-3
NC(=O)N/N=C/c1cn(-c2ccccc2)nc1-c1cccs1,0,0,-24,-6
COc1ccc(C(=O)N/N=C(\C)c2ccc(C#N)cc2)cc1OC,-1,0,41*,1
O=C(CCn1c(=S)[nH]c2cc3c(cc2c1=O)OCO3)NCc1cccc(Cl)c1,-1,0,-1,5
Cc1cccc(N2CCN(C(=O)c3cc(S(=O)(=O)N4CCCC4)cn3C)CC2)c1C,-1,0,58*,-12
CCCCC1CCC(C(=O)Oc2ccc(-c3ccc(C#N)cc3)cc2)CC1 (centres undefined),4,0,-6,-1
Cc1cc(=O)[nH]c(SCC(=O)Nc2ccc(Br)cn2)n1,-1,0,-2,13
CCCCc1c(C)nc(N/N=C(\C)c2ccc([N+](=O)[O-])cc2)[nH]c1=O,2,0,4,1
O=C(NCCc1nnc2n1CCN(Cc1c(F)cccc1F)CC2)c1ccoc1,1,0,5,16
CCc1ccc(N2C(=O)NC(=O)/C(=C\c3cc(C)n(-c4cccnc4)c3C)C2=O)cc1,-2,0,5,-17
CCOc1ccc2c(c1)CC(C(=O)Nc1ccc(-c3cn[nH]c3)cc1)NC2 (centres undefined),0,0,-6,11
CCC(C)N(C(=O)c1cccc([N+](=O)[O-])c1)C(C)CC (centres undefined),1,2.0*,-2,-76
CC(=O)Nc1ccc(N=Nc2ccc(O)cc2)cc1,-2,0,56*,7
O=c1c(O)cccc2cc(O)c(O)c(O)c12,3,0,-6,90*
O=C1OCCN1c1ccc(Nc2nccc(-c3cncc(N4CCOCC4)c3)n2)cc1,1,0,39*,0
COc1ccc(NC(=O)N(C(C)C)C2CCN(C(C)=O)CC2)c(OC)c1,1,0,-4,4
CCC1=NN2C(=N)/C(=C\c3ccc(SCc4ccco4)o3)C(=O)N=C2S1,0,-1,-1,86*
O=C(NCCCN1CCc2ccccc2C1)Nc1ccc(Br)cc1,0,3.1*,-15,-10
CC1CN(CCOc2ccc(Cl)cc2Br)CC(C)O1 (centres undefined),0,0,0,39
SMILES,GPR151 ag,FBW7 act,TEAD-YAP inh,MITF inh
COCCOC(=O)C1=C(C)Nc2ccc(C)cc2S1,0,0,4,17
Cc1cccc(NCc2ccccc2O)c1C,1,0,-2,22
COC(=O)c1c(NC(=O)c2cccc(C)c2)sc(Cc2ccccc2)c1C,0,0,-7,-10
COc1cccc(OC)c1C(=O)N1CCN(Cc2ccc3ccccc3c2)CC1,4,0,0,41
COc1cc(OC)c2c(=O)c(-c3ccc4c(c3)OCO4)coc2c1,0,0,-66,-6
O=C(Nc1ccc2c(c1)OCO2)N1CCC(c2nnc(C3CC3)s2)CC1,0,2.6*,-23,-15
Cc1sc(NC(=O)c2ccc(S(=O)(=O)N(C)C)cc2)nc1-c1ccccc1,0,0,41*,-2
CC1=C(C(=O)OC(C)C)C(c2ccccc2)C2=C(CC(c3ccccc3)CC2=O)N1 (centres undefined),-2,1,21,-5
N=c1sc2c(n1CC(=O)c1ccccc1)CCCC2,-11,0,91*,-10
CNC(=O)c1ccccc1Nc1cc(NC(=O)Cc2cccc(OC)c2)ncc1C(F)(F)F,1,0,64*,-10
COc1cc(Nc2nc(Nc3ccc(-n4ccnc4)cc3)nc3c2ncn3C(C)C)cc(OC)c1OC,-2,0,40*,-1
CC1CCCN(c2cc(NCCN(C)CCO)c3c4c(onc24)-c2ccccc2C3=O)C1 (centres undefined),-2,-1,39*,61*
O=C(c1ccc2cncc(-c3ccsc3)c2n1)N1CCC(O)CC1,-2,-1,61*,-43
Oc1ccc(Br)cc1C1CC(c2cccc(Br)c2)=NC(c2ccc(Cl)cc2Cl)N1 (centres undefined),-3,0,10,6
COc1ccc(CNC2CC(=O)N(c3ccc(F)cc3)C2=O)cc1 (centres undefined),0,0,-3,-4
CCOC(=O)N1CC=C2C(C#N)=C(N)C(C#N)(C#N)C(C)C2C1 (centres undefined),1,0,68*,9
